This passage reports growth results from PubChem BioAssay (NCI).

Common to all, as to assay: NCI-60 one-dose screen, 48 h (100 = growth as untreated, 0 = no growth, -100 = all killed)
The test system of one test is DU-145 prostate. As to conditions: 10 µM unless noted.
A further test deals with K-562 leukemia. As to conditions: 10 µM unless noted.
The next test deals with MALME-3M melanoma. As to conditions: 10 µM unless noted.
The subject of a further test is MDA-MB-231 breast. To be noted: 10 µM unless noted.
Another test concerns RXF 393 renal. To be noted: 10 µM unless noted.
In the next test the test system is SF-268 CNS. As to conditions: 10 µM unless noted.
For another test, the system named is SF-295 CNS. As to conditions: 10 µM unless noted.
A further test has as its system SF-539 CNS. As to conditions: 10 µM unless noted.
A further test has as its system UACC-257 melanoma. To be noted: 10 µM unless noted.
The test system of a further test is M14 melanoma. To be noted: 10 µM unless noted.
The next test has as its system HCT-15 colon. To be noted: 10 µM unless noted.
The next test relates to HT29 colon. To be noted: 10 µM unless noted.
Another test deals with SNB-75 CNS. To be noted: 10 µM unless noted.
The subject of the next test is SNB-19 CNS. As to conditions: 10 µM unless noted.
Another test relates to U251 CNS. To be noted: 10 µM unless noted.
Another test deals with PC-3 prostate. As to conditions: 10 µM unless noted.
A further test has as its system SK-MEL-5 melanoma. As to conditions: 10 µM unless noted.
Another test relates to UACC-62 melanoma. As to conditions: 10 µM unless noted.
The subject of another test is LOX IMVI melanoma. As to conditions: 10 µM.
The next test has as its system SK-MEL-28 melanoma. As to conditions: 10 µM unless noted.

About 83,000 compounds went through this panel and 20% of them were active in at least one assay; those are over-represented in the sample as a whole.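 The test compound was applied at a single concentration to cells in 96-well plates for 48 hours, and percent growth was recorded.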 Values without a mark were called inactive. Activity calls are given as the source filed them. Rule for the calls: active = growth percent below 10; inactive = the rest.

Consider `Nc1nc(-c2ccccc2)c(N=Nc2ccc(Cl)cc2[N+](=O)[O-])s1`, for which the growth with DU-145 prostate was 112%; in the test with K-562 leukemia, 96.1%; in the test on MALME-3M melanoma it was 109%; with MDA-MB-231 breast, 95.5%; in the test on RXF 393 renal it was 106%; in the test with SF-268 CNS it was 87.7%. Besides, the growth was 101% in the test on SF-295 CNS; 86.5% with SF-539 CNS; 103% in the test with UACC-257 melanoma; 98.3% with M14 melanoma; 94.4% in the test on HCT-15 colon; 100% in the test on HT29 colon. The growth with SNB-75 CNS is 80.1%; in the test with SNB-19 CNS, 89.2%; in the test with U251 CNS, 92.4%; in the test on PC-3 prostate, 87.1%; in the test on SK-MEL-5 melanoma it was 98.8%; in the test on UACC-62 melanoma it was 77.3%. In addition, the growth in the test with LOX IMVI melanoma was 88.2%; with SK-MEL-28 melanoma, 107%.
`CN(C)c1nc(NCCNS(=O)(=O)c2ccc(C(=O)/C=C/c3ccc(C(F)(F)F)cc3)cc2)nc(Nc2ccc(F)cc2)n1`: the growth was 6.99% (active) in the test with DU-145 prostate; -1.07% (active) in the test with K-562 leukemia; -2.41% (active) with MALME-3M melanoma; -74.2% (active) with MDA-MB-231 breast; -81.4% (active) in the test with RXF 393 renal; 21.6% with SF-268 CNS. Also, the growth in the test on SF-295 CNS is -14.6% (active); in the test with SF-539 CNS, -97.5% (active); in the test on UACC-257 melanoma, 23.7%; in the test with M14 melanoma, -48.3% (active); in the test on HCT-15 colon, -92.5% (active); with HT29 colon, -94% (active). Also, the growth in the test with SNB-75 CNS was 54.6%; in the test with SNB-19 CNS, 25.2%; with U251 CNS it was -99.2% (active); in the test with PC-3 prostate, -33.5% (active); with SK-MEL-5 melanoma it was 16.2%; in the test with UACC-62 melanoma, -5.71% (active). Besides, the values for the growth in the test on LOX IMVI melanoma and with SK-MEL-28 melanoma were -100% (active) and -80% (active), respectively.
Regarding `Cn1cc(-c2cc(N)n3nc(-c4cn(C)c5ccccc45)cc3n2)c2cc(Cl)ccc21`, the growth in the test on DU-145 prostate was 22%; with K-562 leukemia, 1.57% (active); with MALME-3M melanoma it was -77% (active); in the test on MDA-MB-231 breast it was -45.4% (active); in the test on RXF 393 renal, -73.7% (active); with SF-268 CNS, -46.4% (active). For the same compound, the growth with SF-295 CNS was -53.8% (active); in the test on SF-539 CNS, -69.3% (active); in the test on UACC-257 melanoma it was -59.9% (active); with M14 melanoma, -78.3% (active); in the test on HCT-15 colon, -78.3% (active); with HT29 colon, -67.2% (active). Besides, the growth in the test with SNB-75 CNS is -44% (active); in the test with SNB-19 CNS it was -0.728% (active); with U251 CNS, -74.5% (active); in the test on PC-3 prostate it was -38.1% (active); in the test on SK-MEL-5 melanoma, -67% (active); in the test on UACC-62 melanoma, -56.2% (active). For the same compound, the growth in the test with LOX IMVI melanoma is -86.5% (active); in the test with SK-MEL-28 melanoma, -86.7% (active).
For the compound `O=C(CN1C(=O)/C(=C/c2ccccc2F)SC1=S)N1CCOCC1`, the growth is 56.3% in the test on DU-145 prostate; 19.2% in the test with K-562 leukemia; 51.8% in the test on MALME-3M melanoma; 92% in the test with MDA-MB-231 breast; 71.8% in the test on RXF 393 renal; 99.1% in the test on SF-268 CNS. Moreover, the growth with SF-295 CNS was 108%; in the test on SF-539 CNS, 82.3%; in the test with UACC-257 melanoma, 89.6%; in the test on M14 melanoma it was 79.4%; in the test with HCT-15 colon, 29.4%; in the test with HT29 colon, 87.1%. The growth in the test on SNB-75 CNS is 106%; in the test with SNB-19 CNS, 91%; with U251 CNS, 91.8%; with PC-3 prostate it was 95.1%; with SK-MEL-5 melanoma, 93.9%; in the test on UACC-62 melanoma, 76.2%. For the same compound, the growth in the test with LOX IMVI melanoma is 38%; with SK-MEL-28 melanoma, 86.4%.
Turning to `O=C1CCCc2cc(OCC(=O)N3CCCCC3)ccc2N1`, the growth was 122% with DU-145 prostate; 106% with K-562 leukemia; 102% with MALME-3M melanoma; 105% in the test on MDA-MB-231 breast; 110% with RXF 393 renal; 108% in the test on SF-268 CNS. Moreover, the growth is 99% in the test on SF-295 CNS; 101% in the test on SF-539 CNS; 111% with UACC-257 melanoma; 116% in the test with M14 melanoma; 105% in the test with HCT-15 colon; 127% with HT29 colon. Besides, the growth is 101% with SNB-75 CNS; 99.7% in the test with SNB-19 CNS; 107% in the test with U251 CNS; 109% in the test on PC-3 prostate; 104% with SK-MEL-5 melanoma; 105% with UACC-62 melanoma. In addition, the growth is 97.1% in the test with LOX IMVI melanoma and 119% with SK-MEL-28 melanoma.
Turning to `Cn1cc(-c2cc(N)n3nc(-c4cn(C)c5ccccc45)cc3n2)c2cc(Br)ccc21`, the growth with DU-145 prostate is 27.7%; with K-562 leukemia, 0.853% (active); with MALME-3M melanoma it was -72.9% (active); in the test on MDA-MB-231 breast, -41.2% (active); in the test with RXF 393 renal it was -70.1% (active); in the test with SF-268 CNS, -47.3% (active). Besides, the growth in the test on SF-295 CNS is -53.4% (active); in the test on SF-539 CNS, -72.3% (active); in the test with UACC-257 melanoma it was -71% (active); in the test on M14 melanoma, -74.4% (active); in the test on HCT-15 colon, -79.1% (active); in the test with HT29 colon, -65.1% (active). Also, the growth is -35.7% (active) with SNB-75 CNS; 7.16% (active) in the test with SNB-19 CNS; -72% (active) with U251 CNS; -34% (active) with PC-3 prostate; -63.5% (active) with SK-MEL-5 melanoma; -59.7% (active) with UACC-62 melanoma. The growth was -85.3% (active) in the test with LOX IMVI melanoma and -86.4% (active) with SK-MEL-28 melanoma.
As to `CN(C)c1nc(NCCNS(=O)(=O)c2ccc(C3=Nc4c(N)nc(N)nc4NC(c4ccc(F)cc4)C3)cc2)nc(Nc2ccc(F)cc2)n1` (stereo not given), the growth in the test on DU-145 prostate is 54.2%; in the test with K-562 leukemia, 3.61% (active); with MALME-3M melanoma it was 47.1%; in the test on MDA-MB-231 breast, 20.8%; in the test with RXF 393 renal, 16.5%; in the test with SF-268 CNS, 31.9%. In addition, the growth in the test with SF-295 CNS is 57.3%; with SF-539 CNS, -25.3% (active); with UACC-257 melanoma, 59.3%; in the test on M14 melanoma, 28%; in the test on HCT-15 colon it was 44.7%; in the test on HT29 colon, 10%. Further, the growth was 58.6% with SNB-75 CNS; 46.1% in the test on SNB-19 CNS; 31.6% in the test on U251 CNS; 18.9% in the test with PC-3 prostate; 21.3% with SK-MEL-5 melanoma; 45.2% with UACC-62 melanoma. In addition, the growth with LOX IMVI melanoma is -40% (active); in the test with SK-MEL-28 melanoma it was 55.4%.
With `Cn1cc(-c2nnc(N)nc2-c2c[nH]c3ccc(Br)cc23)c2cc(Br)cnc21`, the growth is 75.8% in the test with DU-145 prostate; 26.7% in the test on K-562 leukemia; 69% in the test with MALME-3M melanoma; 55.8% with MDA-MB-231 breast; 17.1% with RXF 393 renal; 71.3% in the test on SF-268 CNS. Moreover, the growth is 63.5% with SF-295 CNS; 63.6% in the test on SF-539 CNS; 83.4% in the test with UACC-257 melanoma; 57.2% in the test on M14 melanoma; 22.4% in the test on HCT-15 colon; 16.6% in the test on HT29 colon. Besides, the growth in the test with SNB-75 CNS was 32%; in the test on SNB-19 CNS, 65.5%; in the test with U251 CNS, 62.4%; in the test with PC-3 prostate, 38.5%; with SK-MEL-5 melanoma, 68%; in the test with UACC-62 melanoma it was 46.3%. Also, the figures for the growth in the test on LOX IMVI melanoma and in the test on SK-MEL-28 melanoma were 58.7% and 43.6%, respectively.
